# Values without a mark were called inactive. Calls of active or inactive are those of the source. How the calls were made is not given here.
# Assay: C difficile toxins, biochemical counterscreen, UDPG substrate absence, confirmatory dose response (AID 720650)
# Settings: series mostly up to 19.5 µM; activity change, negative = inhibition: at the top concentration
SMILES,"activity change, negative = inhibition [%]",AC50
O=C(C[C@@H]1C[C@H]2c3cc(NC(=O)c4ccc5c(c4)OCO5)ccc3O[C@H]2[C@H](CO)O1)NCc1cccc(F)c1,-1.94,–
COc1ccc(/C=C\c2onc(C)c2S(=O)(=O)N2CCC(C(=O)NCc3ccco3)CC2)cc1,-7.32,–
CCC(=O)Nc1ccc2c(c1)OC[C@@H](C)N(C(=O)NC(C)C)C[C@H](C)[C@H](OC)CN(C)C2=O,7.18,–
O=C(C[C@H]1CC[C@H]2[C@@H](COC[C@H](O)CN2C(=O)Nc2ccc(Cl)c(Cl)c2)O1)NCc1ccncc1,8.56,–
Cc1ccc(-c2csc(NC(=O)/C=C/c3ccco3)c2C(=O)O)cc1,-19.9,–
Cc1cc(C=C2C(=O)c3ccccc3C2=O)c(C)n1-c1ccc(C(=O)O)cc1,–,12 µM (active)
CC(C)NC(=O)N1CC[C@@H]2[C@H]1c1cc(-c3ccccc3)ccc1N(C)[C@H]2CO,–,5.77 µM (active)
COc1ccc(S(=O)(=O)N2CCOCC2)cc1NC(=O)COC(=O)c1[nH]c(C)c(C(C)=O)c1C,–,> 39 µM
O=C(CNC(=O)c1ccccc1Br)N/N=C/c1ccc(O)cc1,–,15.7 µM (active)
COc1cc(/C=C/C(=O)OCC(=O)N(C)Cc2ccccc2)ccc1O,-5.74,–
COCC#Cc1ccc2c(c1)O[C@H](CN(C)C(=O)CC1CC1)[C@@H](C)CN([C@H](C)CO)S2(=O)=O,-2.37,–
O=S(=O)(Cc1cccc(F)c1)c1c[nH]c2ccccc12,–,> 39 µM
Cc1c(O)ccc(NC(=O)/C=C/c2ccccc2)c1C,–,> 39 µM
COc1ccc(CNC(=O)C2CCN(S(=O)(=O)c3c(C)noc3/C=C/N(C)C)CC2)cc1,-8.74,–
CC12CCC(=O)N1C(C(=O)OCc1c(Cl)cccc1Cl)CS2 (stereo not drawn),-9.04,–
COc1cc(/C=C/C(=O)OCC(=O)NC(=O)NC(C)(C)C)ccc1O,6.81,–
COc1ccccc1/C=C/c1onc(C)c1S(=O)(=O)N1CCC(C(=O)NC2CCCCCC2)CC1,-15.8,–
CN(C(=O)Cn1c(=O)oc2cc(S(=O)(=O)N3CCCC3)ccc21)C1CCCCC1,-7.83,–
CC1(C)OC2C(O1)[C@@H](CO)O[C@H]2n1cnc2c(N)ncnc21 (stereo partly drawn),0.905,–

SMILES,"activity change, negative = inhibition [%]",AC50
Cc1ccc(C2=NS(=O)(=O)N(C)C(C(=O)NCc3cccs3)=C2)cc1,-9.62,–
CNC(=O)C[C@@H]1CC[C@@H]2[C@H](COc3ccc(NS(=O)(=O)c4ccccc4C)cc3C(=O)N2C)O1,11.4,–
CCN(CC)CCNc1ccc(C)c2sc3ccc(O)cc3c(=O)c12,–,5.7 µM (active)
O=C(C1CCOCC1)N1CC[C@@H]2[C@@H](CO)Nc3ccc(-c4ccc(F)cc4)cc3[C@@H]21,–,22 µM (active)
Cc1c(-n2c(O)c(C3=c4ccccc4=NC3=O)sc2=S)c(=O)n(-c2ccccc2)n1C,6.56,–
CN(C)c1ccc(NC(=O)/C=C/c2c(Cl)cccc2Cl)cc1,2.86,–
Cc1onc(-c2ccccc2Cl)c1C(=O)Nc1cnn(Cc2ccccc2)c1,-8.22,–
Cc1ccc(C2=NS(=O)(=O)N(C)C(C(=O)NCc3ccccc3)=C2)cc1,-8.53,–
COc1cc(/C=N/NC(=O)CCN2CCCCC2)ccc1O,-1.61,–
O=[N+]([O-])c1c(Nc2ccccc2O)ccc2nonc12,–,> 39 µM
Nc1ccc2c(c1)[nH]c(=O)c1cc(N)ccc12,–,13 µM (active)
O=C(Nc1ccc(N2CCOCC2)c(Cl)c1)c1ccc2c(c1)OCCO2,-12.3,–
Cc1cc(C)c2nc(C)cc(N/N=C/c3ccc(O)cc3)c2c1,–,12.1 µM (active)
N#CCCN(C(=O)COC(=O)c1cc(=O)c2ccccc2o1)c1ccccc1,-5.26,–
O=C(O)c1ccc(-c2ccc(O)c(F)c2)cc1,–,13.5 µM (active)
CCNC(=O)C[C@H]1CC[C@@H]2[C@@H](COc3ccc(NC(C)=O)cc3C(=O)N2C)O1,4.3,–
CCC(=O)Nc1ccc2c(c1)OC[C@H](C)N(C(=O)NC(C)C)C[C@H](C)[C@H](OC)CN(C)C2=O,-3.05,–
CCCc1[nH]c(=O)c(C#N)c2c1CCCC2,-11.3,–
O=C(C[C@@H]1CC[C@H]2[C@@H](COC[C@@H](O)CN2C(=O)c2ccccn2)O1)NC1CCC1,-1.73,–
